The results in this text go back to PubChem BioAssay (NCATS).

Where “and” joins values, the source holds several entries; their conditions need not be identical. Identical values can stand only once. Results filed as inconclusive are left out. Calls of active or inactive are those of the source. Unless noted, calls come from the whole dose curve; as a rule, active = well fitted curve in either direction with a large enough effect (not every such curve was filed as active); inconclusive = small, poorly fitted or top-dose-only effect, or another doubt; inactive = flat fitted curve, though single readings scatter.

One test in a line: Cell Viability - MRC5 (AID 434; calls by dose curve;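 note: potency is the fitted concentration of half-maximal effect; cells exposed to compound for 40 hours at 37 °C; potency reflects cytotoxicity seen as loss of intracellular ATP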). The following applies: MRC5 lung fibroblast viability, qHTS. In short, it runs like this:
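qHTS cytotoxicity in human lung fibroblast MRC5 cells; 40 hr treatment, 37 °C; cellular ATP by luciferase luminescence; DMSO = 0%, 100 uM tamoxifen = 100% inhibition; Hill-fit AC50.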
(In qHTS, concentration-response curves come from the screen itself.)
As for `Oc1cccc2cccnc12`, the Potency was > 92 µM (inactive).

As for `CNCC(O)c1ccc(O)cc1` (stereo not drawn), the Potency was > 92 µM (inactive).

As to `Clc1ccc(COC(Cn2ccnc2)c2ccc(Cl)cc2Cl)cc1` (stereo not drawn), the Potency is 95 µM (inactive).

The next test can be described thus: NFAT Signaling Pathway (AID 444).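 Note: carbachol stimulus at about its EC50 of 1 µM final; % is set by controls: 0 for no effect and ±100 for the full control effect.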 The following applies: Jurkat NFAT-bla M1, carbachol, beta-lactamase ratio, 5 h; at 17.2 µM (top of the series). The method, boiled down:
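Read-out: CCF4 FRET ratio (460 nm/530 nm) after 1 h RT dye loading, used for %activity and AC50 from titration series. Cells: Jurkat NFAT-β-lactamase/M1 line, treated with compound plus 1 uM carbachol for 5 h, 37 °C.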
As to `CCn1cc(C(=O)O)c(=O)c2ccc(C)nc21`, the activity change, negative = inhibition is -8.77% (inactive) and -6.5% (inactive).

With `C=C1CC[C@@]2(O)[C@H]3Cc4ccc(O)c5c4[C@@]2(CCN3CC2CC2)[C@H]1O5`, the activity change, negative = inhibition was -9.27% (inactive).

For `O=[N+]([O-])c1cc([As](=O)(O)O)ccc1O`, the activity change, negative = inhibition was -8.47% (inactive).

Take `CN1C[C@H](CNC(=O)OCc2ccccc2)C[C@@H]2c3cccc4c3c(cn4C)C[C@H]21`: the activity change, negative = inhibition is 11.1% (inactive).

In the case of `CC[C@@H](CO)NC(=O)[C@@H]1C=C2c3cccc4c3c(cn4C)C[C@H]2N(C)C1`, the activity change, negative = inhibition is -12.8% (inactive).

Turning to `NCC1(CC(=O)O)CCCCC1`, the activity change, negative = inhibition was -5.52% (inactive) and 10.6% (inactive).

Turning to `CNCC(O)c1ccc(O)cc1` (stereo not drawn), the activity change, negative = inhibition was 19.4% (inactive).

For the compound `O=C1CC[C@@]2(O)[C@H]3Cc4ccc(O)c5c4[C@@]2(CCN3CC2CC2)[C@H]1O5`, the activity change, negative = inhibition was 1.18% (inactive).

As for `CCCN1CCC[C@@H]2Cc3[nH]ncc3C[C@H]21`, the activity change, negative = inhibition is 24.4% (inactive).

On to `O=c1[nH]c2ccccc2n1CCCN1CCC(n2c(=O)[nH]c3cc(Cl)ccc32)CC1`, for which the activity change, negative = inhibition was -16.6% (inactive) and -16.4% (inactive).

Staying with this test, now noted: Jurkat NFAT-bla M1, carbachol, beta-lactamase ratio, 5 h; at 38 µM (top of the series).
In the case of `CCn1cc(C(=O)O)c(=O)c2ccc(C)nc21`, the activity change, negative = inhibition was 12.2% (inactive).

For `NN=C(N)N`, the activity change, negative = inhibition is 2.99% (inactive) and 1.19% (inactive).

On to `COc1ccccc1N1CCNCC1`, for which the activity change, negative = inhibition was -22.1% (inactive).

Take `Nc1ccncc1`: the activity change, negative = inhibition was -3.97% (inactive).

As to `NCC1(CC(=O)O)CCCCC1`, the activity change, negative = inhibition was 3.24% (inactive).

Regarding `CCCN1CCC[C@@H]2Cc3nc(N)ncc3C[C@H]21`, the activity change, negative = inhibition was -3.63% (inactive).

Regarding `N#CC(C#N)=Cc1ccc(O)c(O)c1`, the activity change, negative = inhibition is -13.6% (inactive).

On to `Cc1ccc(S(=O)(=O)N[C@@H](CCCCN)C(=O)CCl)cc1`, for which the activity change, negative = inhibition is -22.6% (inactive).

With `Clc1cccc(N2CCNCC2)c1`, the activity change, negative = inhibition was -4.86% (inactive).

Regarding `Cc1cccc(C)c1NC1=NCCCS1`, the activity change, negative = inhibition was -14.8% (inactive).

Take `N[C@@H]1C[C@H]1c1ccccc1`: the activity change, negative = inhibition was -3.2% (inactive).

Consider `CCCN1CCC[C@@H]2Cc3[nH]ncc3C[C@H]21`, for which the activity change, negative = inhibition is 7.41% (inactive) and -8.14% (inactive).

With `Cc1ncc(CNC(=O)N(CCCl)N=O)c(N)n1`, the activity change, negative = inhibition was 3.51% (inactive).

`O=c1[nH]c2ccccc2n1CCCN1CCC(n2c(=O)[nH]c3cc(Cl)ccc32)CC1`: the activity change, negative = inhibition was -15.8% (inactive).

The next test can be described thus: Stat Signaling Pathway (AID 446).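 Note: ME-180 cervical cancer cells given 40 pM IL-6 alongside compound; SIE-controlled beta-lactamase reporter measured as 460/530 nm FRET emission ratio; % is set by controls: 0 for no effect and ±100 for the full control effect.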 The following applies: ME-180 SIE beta-lactamase reporter, IL-6 stimulated, 5 h; at 17.2 µM (top of the series). In short, it runs like this:
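ME-180 cells carrying a SIE-driven beta-lactamase reporter are stimulated with 40 pM IL-6 for 5 h at 37C in the presence of compound. The 460/530 nm FRET substrate ratio is read after 2.5 h at RT. Data are normalised to 300 pM IL-6 and to 125 nM JAK inhibitor controls.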
With `CCn1cc(C(=O)O)c(=O)c2ccc(C)nc21`, the activity, negative = inhibition is 10.7% (inactive) and -2.6% (inactive).

In the case of `C=C1CC[C@@]2(O)[C@H]3Cc4ccc(O)c5c4[C@@]2(CCN3CC2CC2)[C@H]1O5`, the activity, negative = inhibition is 2.91% (inactive).

As for `O=[N+]([O-])c1cc([As](=O)(O)O)ccc1O`, the activity, negative = inhibition was 10.9% (inactive).

Take `CN1C[C@H](CNC(=O)OCc2ccccc2)C[C@@H]2c3cccc4c3c(cn4C)C[C@H]21`: the activity, negative = inhibition is -8.15% (inactive).

Consider `NCC1(CC(=O)O)CCCCC1`, for which the activity, negative = inhibition is -0.102% (inactive) and 1.2% (inactive).

Take `CNCC(O)c1ccc(O)cc1` (stereo not drawn): the activity, negative = inhibition was 14.9% (inactive).

Regarding `Clc1ccc(COC(Cn2ccnc2)c2ccc(Cl)cc2Cl)cc1` (stereo not drawn), the activity, negative = inhibition is -23% (inactive).

Consider `O=C1CC[C@@]2(O)[C@H]3Cc4ccc(O)c5c4[C@@]2(CCN3CC2CC2)[C@H]1O5`, for which the activity, negative = inhibition was 2.9% (inactive).

Turning to `Cc1cccc(C)c1NC1=NCCCS1`, the activity, negative = inhibition was 3.23% (inactive).

On to `CCCN1CCC[C@@H]2Cc3[nH]ncc3C[C@H]21`, for which the activity, negative = inhibition is 8.2% (inactive).

`O=c1[nH]c2ccccc2n1CCCN1CCC(n2c(=O)[nH]c3cc(Cl)ccc32)CC1`: the activity, negative = inhibition is 1.15% (inactive) and 2.02% (inactive).

Still in this test, the particulars now being: ME-180 (cervical carcinoma) SIE beta-lactamase reporter, IL-6 stimulated, 5 h; at 38 µM (top of the series).
With `CCn1cc(C(=O)O)c(=O)c2ccc(C)nc21`, the activity, negative = inhibition was -7% (inactive).

In the case of `NN=C(N)N`, the activity, negative = inhibition was 13% (inactive) and 15.8% (inactive).

Consider `COc1ccccc1N1CCNCC1`, for which the activity, negative = inhibition is 16.4% (inactive).

As to `Nc1ccncc1`, the activity, negative = inhibition was 18.2% (inactive).

Turning to `NCC1(CC(=O)O)CCCCC1`, the activity, negative = inhibition was -12.4% (inactive).

Take `CCCN1CCC[C@@H]2Cc3nc(N)ncc3C[C@H]21`: the activity, negative = inhibition was -19.8% (inactive).

Take `N#CC(C#N)=Cc1ccc(O)c(O)c1`: the activity, negative = inhibition is -24.2% (inactive).

For `c1ccc(C2CC2)c(OCC2=NCCN2)c1`, the activity, negative = inhibition was -9.49% (inactive).

As for `Cc1ccc(S(=O)(=O)N[C@@H](CCCCN)C(=O)CCl)cc1`, the activity, negative = inhibition is -67% (active).

For `Clc1cccc(N2CCNCC2)c1`, the activity, negative = inhibition is 3.38% (inactive).

Consider `Cc1cccc(C)c1NC1=NCCCS1`, for which the activity, negative = inhibition was 9.43% (inactive).

`N[C@@H]1C[C@H]1c1ccccc1`: the activity, negative = inhibition is 20.3% (inactive).

Consider `CCCN1CCC[C@@H]2Cc3[nH]ncc3C[C@H]21`, for which the activity, negative = inhibition was -2.11% (inactive) and 14.3% (inactive).

As for `Cc1ncc(CNC(=O)N(CCCl)N=O)c(N)n1`, the activity, negative = inhibition was -6.98% (inactive).

With `O=c1[nH]c2ccccc2n1CCCN1CCC(n2c(=O)[nH]c3cc(Cl)ccc32)CC1`, the activity, negative = inhibition is -0.208% (inactive).
